{"source": "PubChem BioAssay (NCATS)", "note": "Records with an inconclusive call do not appear. Where a call stands in place of a potency, no number is given. Calls of active or inactive are those of the source. Unless noted, calls follow the shape of the dose curve; as a rule, active = well fitted curve in the direction sought with a large enough effect; inconclusive = small, poorly fitted or top-dose-only effect, or another doubt; inactive = no such curve, though single readings can be large; an effect the other way counts as inactive or inconclusive."}
{"target": "Luciferin 4-monooxygenase (Photinus pyralis) (UniProt P08659)", "sequence (P08659 whole entry, looked up)": "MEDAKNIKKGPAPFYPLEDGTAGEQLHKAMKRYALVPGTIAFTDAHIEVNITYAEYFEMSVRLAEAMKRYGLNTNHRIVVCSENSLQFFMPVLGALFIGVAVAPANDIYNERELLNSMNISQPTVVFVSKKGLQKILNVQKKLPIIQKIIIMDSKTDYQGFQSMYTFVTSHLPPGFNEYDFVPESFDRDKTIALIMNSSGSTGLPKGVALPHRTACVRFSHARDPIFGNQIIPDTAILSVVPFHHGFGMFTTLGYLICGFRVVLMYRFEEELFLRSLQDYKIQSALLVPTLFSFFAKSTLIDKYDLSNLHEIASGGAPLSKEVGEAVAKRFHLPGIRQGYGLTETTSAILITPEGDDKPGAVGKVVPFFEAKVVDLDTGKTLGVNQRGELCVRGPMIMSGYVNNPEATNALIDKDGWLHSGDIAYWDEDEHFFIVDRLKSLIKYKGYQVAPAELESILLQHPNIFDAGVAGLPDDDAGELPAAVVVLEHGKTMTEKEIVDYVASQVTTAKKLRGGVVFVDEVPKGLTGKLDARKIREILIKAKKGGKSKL", "assay": "Biochemical firefly luciferase enzyme assay for NPC (AID 624030);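 also: purified P. pyralis luciferase at 10 nM with luciferin and ATP substrate; nearly all actives have a fitted effect of over 70% in size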", "settings": "purified P. pyralis luciferase, luminescence, 5 min; series mostly up to 58.6 µM", "summary_of_the_method": "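Counter-screen for direct inhibition of the luciferase enzyme by approved-drug library compounds, run at 10 nM enzyme in 50 mM Tris acetate (final). Luminescence was read within 5 min of enzyme-buffer addition and normalized to PTC124 versus DMSO (0%).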"}
{"smiles": "Cc1nnc2n1-c1sc(CCc3ccc(CC(C)C)cc3)cc1C(c1ccccc1Cl)=NC2C", "note": "(centres undefined)", "Potency": "inactive"}
{"smiles": "O=C(O)CNC(=O)c1ccccc1I", "Potency": "inactive"}
{"smiles": "C[C@]12CC[C@H]3[C@@H](CCC4=CC(=O)CC[C@@H]43)[C@@H]1CC[C@@H]2O", "Potency": "inactive"}
{"smiles": "OC(c1ccccc1)(c1ccccc1)C1CCNCC1", "Potency": "inactive"}
{"tested_on": "not listed separately", "assay": "S16 Schwann cell viability assay (CellTiter-Glo assay) (AID 624031); also: nearly all actives have a fitted effect of over 70% in size; also: potency is read from the fitted curve at half-maximal effect", "settings": "S16 rat Schwann cells viability, 24 h; series mostly up to 57.5 µM", "summary_of_the_method": "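CellTiter-Glo ATP luminescence counter-screen in untransfected S16 rat Schwann cells, 24h compound exposure at 37 degree Celsius after overnight seeding (500-750 cells/well); response scaled between cell-free wells and DMSO (0% activity), curves classed by r2 and magnitude.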"}
{"smiles": "O=C1NCN(c2ccccc2)C12CCN(CCCC(c1ccc(F)cc1)c1ccc(F)cc1)CC2", "Potency": "22.8 µM (active)"}
{"smiles": "CCC1(c2ccccc2)CCC(=O)NC1=O", "note": "(centres undefined)", "Potency": "inactive"}
{"smiles": "Clc1ccc(CO/N=C(\\Cn2ccnc2)c2ccc(Cl)cc2Cl)c(Cl)c1", "Potency": "inactive"}
{"smiles": "Cc1c(Cl)c(=O)oc2cc(OP(=O)(OCCCl)OCCCl)ccc12", "Potency": "inactive"}
{"smiles": "CN1C(=O)[C@@H](NC(=O)c2cc3ccccc3[nH]2)N=C(c2ccccc2)c2ccccc21", "Potency": "inactive"}
{"smiles": "CC(Cc1ccccc1)NCc1ccccc1Cl", "note": "(centres undefined)", "Potency": "inactive"}
{"smiles": "OC(c1ccccc1)(c1ccccc1)C1CCNCC1", "Potency": "inactive"}
{"tested_on": "not listed separately", "assay": "S16 Schwann cell PMP22 intronic element firefly luciferase assay (AID 624032); also: nearly all actives have a fitted effect of over 30% in size; also: potency is read from the fitted curve at half-maximal effect", "settings": "S16 rat Schwann cells, PMP22 element FLuc, 24 h; series mostly up to 57.5 µM", "summary_of_the_method": "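Rat S16 Schwann cells stably carrying a PMP22 intronic element-driven Fluc reporter were seeded overnight, then exposed to compounds for 24 h at 37 °C. Luminescence was normalized to PTC124 (positive control) and DMSO (0% activity).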"}
{"smiles": "O=C(O)c1ccc(OCCCOc2ccc(C(=O)O)cc2)cc1", "Potency": "inactive"}
{"smiles": "Cc1cccc(C)c1NC(=O)CN1CCCC1", "Potency": "8.09 µM (active)"}
{"smiles": "C[C@]12Cc3nonc3C[C@@H]1CC[C@@H]1[C@@H]2CC[C@@]2(C)[C@H]1CC[C@]2(C)O", "Potency": "14.4 µM (active)"}
{"smiles": "O=C(Oc1cccc2cccnc12)c1ccccc1", "Potency": "9.07 µM (active)"}
{"smiles": "CN1C[C@H](C(=O)N[C@]2(C)O[C@@]3(O)[C@@H]4CCCN4C(=O)[C@H](Cc4ccccc4)N3C2=O)C[C@@H]2c3cccc4[nH]cc(c34)C[C@H]21", "Potency": "25.6 µM (active)"}
{"smiles": "CC(C)(C)C(=O)C(Oc1ccc(Cl)cc1)n1ccnc1", "note": "(centres undefined)", "Potency": "2.03 µM (active)"}
{"smiles": "Clc1ccc2c(c1)CCc1cccnc1C2=C1CCNCC1", "Potency": "28.7 µM (active)"}
{"smiles": "CCCCCCCCCCCCOCCOCCOCCOCCOCCOCCOCCOCCOCCO", "Potency": "18.1 µM (active)"}
{"smiles": "OC(c1ccccc1)(c1ccccc1)C1CCNCC1", "Potency": "inactive"}
{"tested_on": "not listed separately", "assay": "S16 Schwann cell PMP22 intronic element beta-lactamase assay (AID 624044; calls by dose curve; also: nearly all actives have a fitted effect of over 15% in size; also: potency is read from the fitted curve at half-maximal effect)", "settings": "S16 rat Schwann cells, PMP22 element beta-lactamase FRET, 24 h; series mostly up to 38.3 µM", "summary_of_the_method": "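Beta-lactamase reporter under a PMP22 intronic regulatory element in stable S16 rat Schwann cells; 24 h compound exposure. 460 nm blue signal normalized between DMSO (0%) and potassium clavulanate, with 535 nm FRET tracking viability; curves classed by r2 and response.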"}
{"smiles": "Clc1ccc(CO/N=C(\\Cn2ccnc2)c2ccc(Cl)cc2Cl)c(Cl)c1", "Potency": "inactive"}
{"smiles": "NC(N)=NN=C(/C=C/c1ccc([N+](=O)[O-])o1)/C=C/c1ccc([N+](=O)[O-])o1", "Potency": "9.99 µM (active)"}
{"smiles": "CC(Cc1ccccc1)NCc1ccccc1Cl", "note": "(centres undefined)", "Potency": "inactive"}
{"smiles": "CCCCCCCCCCCCCCCC[n+]1ccccc1", "Potency": "12.6 µM (active)"}
